Source: PubChem BioAssay (Tox21)
Results filed as inconclusive are left out. Where a call stands in place of a potency, no number is given. The source holds several records for some structures; these can differ, active in one and inactive in another. Calls of active or inactive are those of the source. Unless noted, calls follow the shape of the dose curve; as a rule, active = well fitted curve in the direction sought with a large enough effect in the repeat runs; inconclusive = weak or mixed curves; inactive = no such curve, though single readings can be large; an effect the other way counts as inactive or inconclusive.

Key:
[1] = A CellTox Green Cytotoxicity Assay to monitor cytotoxicity in HEK293 cells - 32 hour (AID 1224881); also: nearly all actives have a fitted effect of over 40% in size
Outline: (§1)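 Nonlytic real-time cytotoxicity: HEK293 + CellTox Green reagent plated, 5 h preincubation, pintool compound addition (23 nL in DMSO), 37 C for 40 h, fluorescence measured at successive time points.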

[2] = A CellTox Green Cytotoxicity Assay to monitor cytotoxicity in HepG2 cells - 0 hour (AID 1224882); also: nearly all actives have a fitted effect of over 35% in size
Outline: (§2)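 Read-out is fluorescence of a cyanine dye excluded from live cells that stains DNA of dead HepG2 cells, with signal proportional to cytotoxicity. Plates were read at 0, 8, 16, 24, 32 and 40 h after compound addition.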

[3] = A CellTox Green Cytotoxicity Assay to monitor cytotoxicity in HepG2 cells - 32 hour (AID 1224883); also: nearly all actives have a fitted effect of over 50% in size
Outline: as §2

[4] = A CellTox Green Cytotoxicity Assay to monitor cytotoxicity in HEK293 cells - 8 hour (AID 1224884); also: nearly all actives have a fitted effect of over 35% in size
Outline: as §1

[5] = qHTS RealTime-Glo MT Cell Viability Assay in HepG2 cells - 16 hour (AID 1224885); also: nearly all actives have a fitted effect of over 50% in size
Outline: (§3)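 Cells + NanoLuc/prosubstrate dispensed (600 cells/well) → 5 h at 37 C/5% CO2 → compounds in DMSO transferred → 40 h incubation at 37 C, luminescence read at 0, 8, 16, 24, 32, 40 h.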

[6] = qHTS RealTime-Glo MT Cell Viability Assay in HEK293 cells - 24 hour (AID 1224886); also: top concentration of the series differs between compounds; nearly all actives have a fitted effect of over 50% in size
Outline: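 Tox21 10K qHTS, HEK293, 600 cells/well, RealTime-Glo reagent co-dispensed with cells; 5 h preincubation, compound by pintool, 37 C, luminescence at 0–40 h.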

[7] = qHTS RealTime-Glo MT Cell Viability Assay in HEK293 cells - 8 hour (AID 1224887); also: top concentration of the series differs between compounds; nearly all actives have a fitted effect of over 50% in size
Outline: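 Cells were seeded together with NanoLuc luciferase and a prosubstrate that viable cells reduce to a luciferase substrate. After a 5 h incubation at 37 C/5% CO2, compounds were added and luminescence was measured repeatedly during 40 h of treatment.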

[8] = A CellTox Green Cytotoxicity Assay to monitor cytotoxicity in HEK293 cells - 16 hour (AID 1224888); also: nearly all actives have a fitted effect of over 35% in size
Outline: as §1

[9] = qHTS RealTime-Glo MT Cell Viability Assay in HepG2 cells - 0 hour (AID 1224889); also: nearly all actives have a fitted effect of over 50% in size
Outline: as §3

[10] = A CellTox Green Cytotoxicity Assay to monitor cytotoxicity in HepG2 cells - 8 hour (AID 1224890); also: nearly all actives have a fitted effect of over 45% in size
Outline: as §2

[11] = qHTS assay to identify small molecule antagonists of the estrogen receptor alpha (ER-alpha) signaling pathway using the BG1 cell line in the presence of 0.1 nM 17-beta-estradiol - cell viability counter screen (AID 1259241); also: nearly all actives have a fitted effect of over 40% in size
Outline: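 Measures cytotoxicity alongside the ER-alpha antagonist readout: VM7Luc4E2 cells, charcoal-stripped serum, 0.1 nM 17beta-estradiol final, 22 hr compound incubation at 37C, CellTiter-Fluor fluorescence.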

[12] = qHTS assay to identify small molecule antagonists of the androgen receptor (AR) signaling pathway using the MDA cell line in the presence of 0.5 nM R1881 - cell viability counter screen (AID 1259242); also: nearly all actives have a fitted effect of over 45% in size
Outline: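 Counter screen for cytotoxicity run in the same wells as the AR antagonist reporter screen: MDA-kb2 cells were treated 16 hr with test compounds and 0.5 nM R1881, then live-cell protease activity was measured by fluorescence.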

[13] = target: Estrogen receptor (Homo sapiens) (UniProt P03372); assay: qHTS assay to identify small molecule antagonists of the estrogen receptor alpha (ER-alpha) signaling pathway using the BG1 cell line in the presence of 0.1 nM 17-beta-estradiol (AID 1259244); also: nearly all actives have a fitted effect of over 50% in size
Sequence of Estrogen receptor (Homo sapiens) (P03372 whole entry, looked up): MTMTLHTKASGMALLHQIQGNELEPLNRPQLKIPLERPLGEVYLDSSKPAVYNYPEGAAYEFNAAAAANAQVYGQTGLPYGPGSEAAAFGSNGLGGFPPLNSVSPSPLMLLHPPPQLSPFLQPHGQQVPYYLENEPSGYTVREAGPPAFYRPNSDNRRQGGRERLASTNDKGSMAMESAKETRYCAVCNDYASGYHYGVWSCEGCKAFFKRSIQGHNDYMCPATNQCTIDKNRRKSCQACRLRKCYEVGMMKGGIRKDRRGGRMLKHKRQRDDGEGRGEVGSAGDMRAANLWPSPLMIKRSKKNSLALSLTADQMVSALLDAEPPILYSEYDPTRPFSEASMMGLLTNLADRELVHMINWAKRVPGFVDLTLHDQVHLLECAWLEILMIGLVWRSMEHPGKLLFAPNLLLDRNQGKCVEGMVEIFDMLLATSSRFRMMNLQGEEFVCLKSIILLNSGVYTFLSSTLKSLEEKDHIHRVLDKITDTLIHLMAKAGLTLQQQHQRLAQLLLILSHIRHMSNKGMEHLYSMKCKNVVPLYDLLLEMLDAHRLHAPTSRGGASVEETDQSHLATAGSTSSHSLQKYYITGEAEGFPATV
Outline: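 Cells: VM7Luc4E2, endogenous ER-alpha, 4x ERE-luc stable. Pre-culture 5 d, phenol red-free, charcoal-stripped FBS. Plated 24 h, compound + E2 0.1 nM final, 22 h 37C/5% CO2. Readout ONE-Glo luminescence.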

[14] = qHTS assay to identify small molecule HDAC inhibitors (AID 1259364); also: top concentration of the series differs between compounds; nearly all actives have a fitted effect of over 45% in size
Outline: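 Luminescence from a cell-permeant luminogenic class I/II HDAC substrate reports endogenous deacetylase activity in intact HCT-116 cells treated with compounds for 2 h.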

[15] = qHTS assay to identify small molecule HDAC inhibitors - cell viability counter screen (AID 1259365)
Outline: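 Following a 2hr exposure of overnight-plated wild-type HCT-116 cells to DMSO-delivered compounds, CellTiter-Glo was added and luminescence recorded after 30min at room temperature.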

[16] = qHTS assay to identify small molecule agonists of the sonic hedgehog signaling (Shh) pathway - cell viability counter screen (AID 1259366); also: nearly all actives have a fitted effect of over 50% in size; also: potency is read from the fitted curve at half-maximal effect
Outline: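 After a 4hr attachment at 37C, NIH/3T3 cells bearing an integrated Gli1-driven luciferase reporter were dosed with compounds. Treatment lasted 24hr, with the final hour including CellTiter-Fluor for a fluorescence viability measurement.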

[17] = qHTS assay to identify small molecule antagonists of the sonic hedgehog signaling (Shh) pathway - cell viability counter screen (AID 1259367); also: nearly all actives have a fitted effect of over 55% in size; also: potency is read from the fitted curve at half-maximal effect
Outline: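 NIH/3T3-derived Gli1-Luc reporter cells (2,000 per well) rested 4 hr at 37 C, then received DMSO compounds plus conditioned medium. After 23 hr of treatment, CellTiter-Fluor was added for 1 hr at 37C and fluorescence read.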

[18] = qHTS assay to identify small molecule agonists of the sonic hedgehog signaling (Shh) pathway (AID 1259368; calls by dose curve;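 also: NIH/3T3-derived 3T3Gli1-Luc cells carrying a stable Gli1-driven firefly luciferase reporter; series mostly up to about 92 µM; nearly all actives have a fitted effect of over 15% in size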)
Outline: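 3T3Gli1-Luc (NIH/3T3 clone, stable Gli1-Luc); 4 hr pre-incubation, then cpd in DMSO 24 hr, 37 C/5% CO2; luciferase reagent 30 min RT; luminescence.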

[19] = qHTS assay to identify small molecule phospholipidosis (PLD) inducers (AID 1259344; active = well fitted curve in the direction sought with a large enough effect; an effect the other way counts as inactive or inconclusive)
Outline: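 HepG2 cells on collagen I, attached 4 h at 37 C, were co-treated with compound and LipidTOX Red dye for 24 h at 37 C, then fixed with paraformaldehyde plus Hoechst 33342 and imaged by high-content microscopy for phospholipid accumulation.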

[20] = target: Androgen receptor (Homo sapiens) (UniProt P10275); assay: qHTS assay to identify small molecule antagonists of the androgen receptor (AR) signaling pathway using the MDA cell line in the presence of 0.5 nM R1881 (AID 1259243); also: nearly all actives have a fitted effect of over 50% in size
Sequence of Androgen receptor (Homo sapiens) (P10275 whole entry, looked up): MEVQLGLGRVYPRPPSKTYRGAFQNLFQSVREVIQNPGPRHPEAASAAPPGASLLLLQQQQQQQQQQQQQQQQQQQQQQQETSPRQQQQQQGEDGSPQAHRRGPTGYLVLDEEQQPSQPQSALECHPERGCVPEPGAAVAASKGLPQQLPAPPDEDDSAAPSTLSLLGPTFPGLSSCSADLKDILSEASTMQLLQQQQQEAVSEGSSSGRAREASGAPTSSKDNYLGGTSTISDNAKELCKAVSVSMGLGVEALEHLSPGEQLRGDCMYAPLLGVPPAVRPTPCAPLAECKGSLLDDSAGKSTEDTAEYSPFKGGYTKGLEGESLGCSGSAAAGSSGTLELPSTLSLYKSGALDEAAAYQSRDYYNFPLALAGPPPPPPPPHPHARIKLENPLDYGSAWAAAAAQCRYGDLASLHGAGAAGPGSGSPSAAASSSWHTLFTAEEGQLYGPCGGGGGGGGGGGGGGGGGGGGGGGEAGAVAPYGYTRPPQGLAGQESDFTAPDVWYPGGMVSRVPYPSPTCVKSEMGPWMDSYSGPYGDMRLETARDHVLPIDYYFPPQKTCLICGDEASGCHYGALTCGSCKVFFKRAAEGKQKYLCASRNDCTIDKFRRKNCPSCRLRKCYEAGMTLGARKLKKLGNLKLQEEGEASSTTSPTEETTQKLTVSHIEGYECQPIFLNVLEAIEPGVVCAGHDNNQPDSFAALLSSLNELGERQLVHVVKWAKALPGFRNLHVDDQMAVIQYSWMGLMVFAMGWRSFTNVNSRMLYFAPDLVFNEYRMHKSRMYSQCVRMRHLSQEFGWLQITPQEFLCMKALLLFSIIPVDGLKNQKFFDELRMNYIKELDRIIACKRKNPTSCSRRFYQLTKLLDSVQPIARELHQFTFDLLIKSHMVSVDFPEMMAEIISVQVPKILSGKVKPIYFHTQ
Outline: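 Luciferase luminescence is the read-out: compounds are tested for suppressing 0.5 nM R1881-driven MMTV reporter activity in MDA-kb2 cells after 16 hr at 37C.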

SMILES	Potency [1]	Potency [2]	Potency [3]	Potency [4]	Potency [5]	Potency [6]	Potency [7]	Potency [8]	Potency [9]	Potency [10]	Potency [11]	Potency [12]	Potency [13]	Potency [14]	Potency [15]	Potency [16]	Potency [17]	Potency [18]	outcome [19]	Potency [20]
Cc1cc(C)cc(O)c1	inactive	inactive	inactive	inactive	inactive	inactive	inactive	inactive	inactive	inactive	inactive	inactive	inactive	inactive	inactive	8.65 µM (active) and inactive	2.44 µM (active) and inactive	inactive		
COc1ccc([C@@H]2CC(=O)c3c(O)cc(O[C@@H]4O[C@H](CO[C@@H]5O[C@@H](C)[C@H](O)[C@@H](O)[C@H]5O)[C@@H](O)[C@H](O)[C@H]4O)cc3O2)cc1OC	inactive	inactive	inactive	inactive	inactive	inactive	inactive	inactive	inactive	inactive	inactive	inactive	inactive	inactive	inactive	inactive	inactive	inactive		
OB(O)O	inactive	inactive	inactive	inactive	inactive	inactive	inactive	inactive	inactive	inactive	inactive	inactive	inactive	inactive	inactive	inactive	inactive	inactive	inactive	
CC/C=C(\C(=O)N[C@@H]1C(=O)N2C(C(=O)OCOC(=O)C(C)(C)C)=C(COC(N)=O)CS[C@H]12)c1csc(N)n1	inactive	inactive	inactive	inactive	inactive	inactive	inactive	inactive	inactive	inactive	inactive	inactive	inactive	inactive	inactive	inactive	inactive	inactive	inactive	
CCCCCCCCC(=O)O	inactive	inactive	inactive	inactive	inactive	inactive	inactive	inactive	inactive	inactive	inactive	inactive	inactive	inactive	inactive	inactive	inactive	inactive		
O=C(O)C1=NN(c2ccc(S(=O)(=O)O)cc2)C(=O)C1	inactive	inactive	inactive	inactive	inactive	inactive	inactive	inactive	inactive	inactive	inactive	inactive	inactive	inactive	inactive	inactive	inactive	inactive		
O=[N+]([O-])c1ccccc1C(F)(F)F	inactive	inactive	inactive	inactive	inactive	inactive	inactive	inactive	inactive	inactive	inactive	inactive	inactive	inactive	inactive	inactive	inactive	inactive		inactive
C[Si](C)(C)N[Si](C)(C)C	inactive	inactive	inactive	inactive	inactive	inactive	inactive	inactive	inactive	inactive	inactive	inactive	inactive	inactive	inactive	inactive	inactive	inactive		
